# What was measured:
# Experiment in all cases: DAPPL (digital affinity profiling via proximity ligation, sequencing); 10 mM Tris-HCl pH 7.5, 50 mM NaCl, 1 mM DTT, 4% glycerol, room temperature, 30 min; GST-TFs on glutathione beads, 16-mer random dsDNA library, 0.1% formaldehyde crosslink after washing; high values mean tight binding
# [1] = target: T1, FEV (Homo sapiens, UniProt Q99581 1-238); conditions: protein: recombinant; tags: N-terminal GST; dsDNA, one strand shown
# T1 sequence: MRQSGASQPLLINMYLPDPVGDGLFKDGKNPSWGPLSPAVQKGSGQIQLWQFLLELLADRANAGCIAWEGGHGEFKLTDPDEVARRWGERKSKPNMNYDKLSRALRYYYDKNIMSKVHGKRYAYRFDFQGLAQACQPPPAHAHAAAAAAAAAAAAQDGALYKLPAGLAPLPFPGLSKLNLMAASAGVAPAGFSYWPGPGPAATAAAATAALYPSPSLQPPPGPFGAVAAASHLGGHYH
# Summary of the method: (§1)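 Sequencing on an Illumina NextSeq500 followed washing, crosslinking with 0.1% formaldehyde, proximity ligation (BsaI/T4 ligase, 1 h, 37 °C) and PCR amplification of pools that had been incubated for 30 min at room temperature with 200 nmole of a random double-stranded 16-mer DNA library in Tris/NaCl/DTT/glycerol buffer. Each pool held DNA-barcoded human transcription factors, expressed in yeast as GST fusions and captured on glutathione beads, plus a tag-only sample. Binding signal is a hexamer's read frequency for a factor divided by its frequency in the tag-only sample.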
# [2] = target: ETV5 (Homo sapiens, UniProt P41161 1-510); conditions: protein: recombinant; tags: N-terminal GST; dsDNA, one strand shown
# Summary of the method: as §1
# [3] = target: HSF1 (Homo sapiens, UniProt Q00613 1-529); conditions: protein: recombinant; tags: N-terminal GST; chain copies: 3; dsDNA, one strand shown
# Summary of the method: as §1
# [4] = target: T2, SPIC (Homo sapiens, UniProt Q8N5J4 1-248); conditions: protein: recombinant; tags: N-terminal GST; dsDNA, one strand shown
# T2 sequence: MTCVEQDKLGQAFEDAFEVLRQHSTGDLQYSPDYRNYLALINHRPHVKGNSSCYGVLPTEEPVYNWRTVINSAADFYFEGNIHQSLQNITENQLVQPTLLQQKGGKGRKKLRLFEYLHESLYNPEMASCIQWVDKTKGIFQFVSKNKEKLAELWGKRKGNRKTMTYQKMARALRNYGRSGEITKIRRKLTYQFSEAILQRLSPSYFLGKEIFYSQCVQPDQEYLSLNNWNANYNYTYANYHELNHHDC
# Summary of the method: as §1
# [5] = target: ELF4 (Homo sapiens, UniProt Q99607 1-663); conditions: protein: recombinant; tags: N-terminal GST; dsDNA, one strand shown
# Summary of the method: as §1
# [6] = target: T3, ELK4 (Homo sapiens, UniProt P28324-2 1-405); conditions: protein: recombinant; tags: N-terminal GST; dsDNA, one strand shown
# T3 sequence: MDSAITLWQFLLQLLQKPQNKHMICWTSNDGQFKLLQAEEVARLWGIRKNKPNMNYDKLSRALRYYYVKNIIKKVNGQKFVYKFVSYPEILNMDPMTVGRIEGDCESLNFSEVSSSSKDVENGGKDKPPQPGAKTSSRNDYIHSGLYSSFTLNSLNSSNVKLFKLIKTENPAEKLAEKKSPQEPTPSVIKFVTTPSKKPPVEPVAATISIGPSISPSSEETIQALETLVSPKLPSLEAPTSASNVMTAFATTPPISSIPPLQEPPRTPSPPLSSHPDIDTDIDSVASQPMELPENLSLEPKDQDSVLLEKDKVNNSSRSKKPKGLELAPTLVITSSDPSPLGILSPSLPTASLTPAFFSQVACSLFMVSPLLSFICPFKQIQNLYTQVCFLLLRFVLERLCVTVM
# Summary of the method: as §1
# [7] = target: T4, ETV2 (Homo sapiens, UniProt O00321 1-342); conditions: protein: recombinant; tags: N-terminal GST; dsDNA, one strand shown
# T4 sequence: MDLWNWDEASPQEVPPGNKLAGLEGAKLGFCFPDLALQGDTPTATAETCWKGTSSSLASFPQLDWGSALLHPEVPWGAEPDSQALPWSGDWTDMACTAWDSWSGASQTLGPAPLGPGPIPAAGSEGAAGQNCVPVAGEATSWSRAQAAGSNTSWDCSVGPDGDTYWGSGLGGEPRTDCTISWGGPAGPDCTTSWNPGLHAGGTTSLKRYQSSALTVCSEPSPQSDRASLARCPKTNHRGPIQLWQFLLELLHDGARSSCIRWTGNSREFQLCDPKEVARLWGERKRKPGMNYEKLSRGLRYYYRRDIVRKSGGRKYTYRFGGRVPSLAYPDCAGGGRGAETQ
# Summary of the method: as §1
# [8] = target: T5, ELF3 (Homo sapiens, UniProt P78545 1-371); conditions: protein: recombinant; tags: N-terminal GST; dsDNA, one strand shown
# T5 sequence: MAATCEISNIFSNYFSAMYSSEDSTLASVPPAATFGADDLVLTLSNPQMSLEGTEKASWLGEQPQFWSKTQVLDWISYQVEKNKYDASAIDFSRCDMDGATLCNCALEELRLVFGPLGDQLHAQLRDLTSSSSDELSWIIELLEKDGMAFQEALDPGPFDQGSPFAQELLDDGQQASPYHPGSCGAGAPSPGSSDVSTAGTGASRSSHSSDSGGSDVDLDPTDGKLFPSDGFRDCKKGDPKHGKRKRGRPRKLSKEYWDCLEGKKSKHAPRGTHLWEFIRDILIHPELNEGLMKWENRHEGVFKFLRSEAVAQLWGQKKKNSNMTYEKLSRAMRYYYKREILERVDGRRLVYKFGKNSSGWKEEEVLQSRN
# Summary of the method: as §1
# [9] = target: ETV1 (Homo sapiens, UniProt P50549 1-477); conditions: protein: recombinant; tags: N-terminal GST; dsDNA, one strand shown
# Summary of the method: as §1
# [10] = target: T6, ERF (Homo sapiens, UniProt P50548 1-548); conditions: protein: recombinant; tags: N-terminal GST; dsDNA, one strand shown
# T6 sequence: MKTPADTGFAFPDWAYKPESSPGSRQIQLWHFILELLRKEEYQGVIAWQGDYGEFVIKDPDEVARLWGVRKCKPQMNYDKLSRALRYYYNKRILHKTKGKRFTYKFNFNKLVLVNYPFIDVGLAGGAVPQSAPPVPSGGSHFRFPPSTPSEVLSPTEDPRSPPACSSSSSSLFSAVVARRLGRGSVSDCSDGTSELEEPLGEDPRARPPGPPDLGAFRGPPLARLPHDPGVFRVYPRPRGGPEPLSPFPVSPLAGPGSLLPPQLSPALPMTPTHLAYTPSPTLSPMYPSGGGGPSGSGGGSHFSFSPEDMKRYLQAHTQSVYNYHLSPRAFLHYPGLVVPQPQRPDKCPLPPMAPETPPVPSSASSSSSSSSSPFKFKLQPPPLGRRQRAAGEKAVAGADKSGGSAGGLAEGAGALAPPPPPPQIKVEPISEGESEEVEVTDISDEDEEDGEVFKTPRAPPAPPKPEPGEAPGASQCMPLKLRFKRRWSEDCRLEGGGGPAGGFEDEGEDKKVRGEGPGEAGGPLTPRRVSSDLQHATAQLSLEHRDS
# Summary of the method: as §1
# [11] = target: T7, ETV3L (Homo sapiens, UniProt Q6ZN32 1-361); conditions: protein: recombinant; tags: N-terminal GST; dsDNA, one strand shown
# T7 sequence: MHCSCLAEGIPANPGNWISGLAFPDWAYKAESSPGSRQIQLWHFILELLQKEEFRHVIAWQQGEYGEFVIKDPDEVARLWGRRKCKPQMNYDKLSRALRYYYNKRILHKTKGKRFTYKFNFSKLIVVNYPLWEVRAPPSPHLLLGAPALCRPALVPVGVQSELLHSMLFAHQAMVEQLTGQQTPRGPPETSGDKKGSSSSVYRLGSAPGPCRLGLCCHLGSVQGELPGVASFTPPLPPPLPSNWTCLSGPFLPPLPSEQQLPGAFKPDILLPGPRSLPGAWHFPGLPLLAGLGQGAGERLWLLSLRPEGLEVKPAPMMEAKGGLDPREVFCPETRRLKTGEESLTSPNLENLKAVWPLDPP
# Summary of the method: as §1
# [12] = target: T8, ETS2 (Homo sapiens, UniProt P15036 1-469); conditions: protein: recombinant; tags: N-terminal GST; dsDNA, one strand shown
# T8 sequence: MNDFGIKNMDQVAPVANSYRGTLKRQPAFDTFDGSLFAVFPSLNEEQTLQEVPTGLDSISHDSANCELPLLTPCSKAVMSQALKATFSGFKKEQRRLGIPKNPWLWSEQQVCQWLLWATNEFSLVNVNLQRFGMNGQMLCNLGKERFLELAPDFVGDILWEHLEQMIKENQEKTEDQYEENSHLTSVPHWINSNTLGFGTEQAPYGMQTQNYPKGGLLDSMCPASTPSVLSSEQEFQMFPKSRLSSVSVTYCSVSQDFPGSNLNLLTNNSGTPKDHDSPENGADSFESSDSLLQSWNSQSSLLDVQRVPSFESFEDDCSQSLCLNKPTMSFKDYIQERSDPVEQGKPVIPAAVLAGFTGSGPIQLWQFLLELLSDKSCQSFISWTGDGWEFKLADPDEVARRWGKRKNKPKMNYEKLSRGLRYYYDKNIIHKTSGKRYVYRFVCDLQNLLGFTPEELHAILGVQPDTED
# Summary of the method: as §1
# [13] = target: T9, SPDEF (Homo sapiens, UniProt O95238 1-335); conditions: protein: recombinant; tags: N-terminal GST; dsDNA, one strand shown
# T9 sequence: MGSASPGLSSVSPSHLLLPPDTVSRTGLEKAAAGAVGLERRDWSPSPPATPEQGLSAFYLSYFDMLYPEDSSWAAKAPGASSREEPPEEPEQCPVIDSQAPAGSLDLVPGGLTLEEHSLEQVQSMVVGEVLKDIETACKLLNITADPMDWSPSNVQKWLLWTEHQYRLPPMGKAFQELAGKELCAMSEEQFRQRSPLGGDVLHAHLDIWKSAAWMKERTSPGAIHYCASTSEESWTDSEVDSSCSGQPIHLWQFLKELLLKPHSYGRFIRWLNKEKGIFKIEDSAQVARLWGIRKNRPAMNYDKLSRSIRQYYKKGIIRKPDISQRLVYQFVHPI
# Summary of the method: as §1
# [14] = target: T10, ETV7 (Homo sapiens, UniProt Q9Y603 1-341); conditions: protein: recombinant; tags: N-terminal GST; dsDNA, one strand shown
# T10 sequence: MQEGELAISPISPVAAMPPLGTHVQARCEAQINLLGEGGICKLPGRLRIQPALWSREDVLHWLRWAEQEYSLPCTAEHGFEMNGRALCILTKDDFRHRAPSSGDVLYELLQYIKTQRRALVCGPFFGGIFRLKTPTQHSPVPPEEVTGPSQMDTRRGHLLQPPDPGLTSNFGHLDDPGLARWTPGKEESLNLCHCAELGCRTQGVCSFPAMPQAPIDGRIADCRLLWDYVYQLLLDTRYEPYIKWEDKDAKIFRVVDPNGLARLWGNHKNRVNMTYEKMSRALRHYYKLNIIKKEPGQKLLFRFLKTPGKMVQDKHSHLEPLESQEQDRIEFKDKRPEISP
# Summary of the method: as §1
# [15] = target: T11, ELF5 (Homo sapiens, UniProt Q9UKW6-2 1-255); conditions: protein: recombinant; tags: N-terminal GST; dsDNA, one strand shown
# T11 sequence: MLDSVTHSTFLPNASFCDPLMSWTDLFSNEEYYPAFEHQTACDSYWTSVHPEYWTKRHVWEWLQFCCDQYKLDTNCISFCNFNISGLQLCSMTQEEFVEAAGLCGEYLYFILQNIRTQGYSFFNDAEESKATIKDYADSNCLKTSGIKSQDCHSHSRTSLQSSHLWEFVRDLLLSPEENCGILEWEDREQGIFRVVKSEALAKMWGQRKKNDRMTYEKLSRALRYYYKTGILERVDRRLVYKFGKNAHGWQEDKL
# Summary of the method: as §1
# [16] = target: T12, ETV3 (Homo sapiens, UniProt P41162-2 1-143); conditions: protein: recombinant; tags: N-terminal GST; dsDNA, one strand shown
# T12 sequence: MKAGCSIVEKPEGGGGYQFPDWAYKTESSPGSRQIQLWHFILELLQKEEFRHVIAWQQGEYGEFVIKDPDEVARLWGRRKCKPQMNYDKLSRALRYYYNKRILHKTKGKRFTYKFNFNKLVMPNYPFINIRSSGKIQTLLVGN
# Summary of the method: as §1
# [17] = target: ETV6 (Homo sapiens, UniProt P41212 1-452); conditions: protein: recombinant; tags: N-terminal GST; dsDNA, one strand shown
# Summary of the method: as §1
# Sequence of HSF1 (Q00613 whole entry): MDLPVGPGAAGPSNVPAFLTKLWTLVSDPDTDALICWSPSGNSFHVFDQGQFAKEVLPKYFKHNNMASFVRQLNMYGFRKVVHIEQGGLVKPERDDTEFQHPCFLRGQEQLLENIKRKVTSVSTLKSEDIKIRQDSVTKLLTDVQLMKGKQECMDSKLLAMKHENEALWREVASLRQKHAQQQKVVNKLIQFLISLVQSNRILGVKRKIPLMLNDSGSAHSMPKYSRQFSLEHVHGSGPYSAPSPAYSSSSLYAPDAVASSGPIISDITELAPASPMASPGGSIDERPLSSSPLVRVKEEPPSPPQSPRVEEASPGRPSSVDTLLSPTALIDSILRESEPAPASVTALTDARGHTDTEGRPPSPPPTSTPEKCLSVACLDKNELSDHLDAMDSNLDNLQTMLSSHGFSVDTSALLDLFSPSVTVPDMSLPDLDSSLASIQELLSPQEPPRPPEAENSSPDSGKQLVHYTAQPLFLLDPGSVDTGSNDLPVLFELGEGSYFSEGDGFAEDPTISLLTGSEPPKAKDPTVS
# Sequence of ETV6 (P41212 whole entry): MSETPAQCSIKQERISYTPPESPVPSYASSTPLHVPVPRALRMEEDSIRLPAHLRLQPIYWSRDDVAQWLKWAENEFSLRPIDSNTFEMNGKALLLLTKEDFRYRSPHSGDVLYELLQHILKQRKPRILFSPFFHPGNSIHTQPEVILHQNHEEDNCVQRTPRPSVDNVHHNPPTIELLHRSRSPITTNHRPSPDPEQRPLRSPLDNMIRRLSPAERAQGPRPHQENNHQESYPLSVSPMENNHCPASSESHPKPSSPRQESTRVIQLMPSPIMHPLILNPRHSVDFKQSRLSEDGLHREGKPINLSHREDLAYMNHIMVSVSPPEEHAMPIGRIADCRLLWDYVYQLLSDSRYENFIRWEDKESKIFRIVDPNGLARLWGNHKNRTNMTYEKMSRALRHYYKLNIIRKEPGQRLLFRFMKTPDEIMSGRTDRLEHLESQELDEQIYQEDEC
# Sequence of ETV5 (P41161 whole entry): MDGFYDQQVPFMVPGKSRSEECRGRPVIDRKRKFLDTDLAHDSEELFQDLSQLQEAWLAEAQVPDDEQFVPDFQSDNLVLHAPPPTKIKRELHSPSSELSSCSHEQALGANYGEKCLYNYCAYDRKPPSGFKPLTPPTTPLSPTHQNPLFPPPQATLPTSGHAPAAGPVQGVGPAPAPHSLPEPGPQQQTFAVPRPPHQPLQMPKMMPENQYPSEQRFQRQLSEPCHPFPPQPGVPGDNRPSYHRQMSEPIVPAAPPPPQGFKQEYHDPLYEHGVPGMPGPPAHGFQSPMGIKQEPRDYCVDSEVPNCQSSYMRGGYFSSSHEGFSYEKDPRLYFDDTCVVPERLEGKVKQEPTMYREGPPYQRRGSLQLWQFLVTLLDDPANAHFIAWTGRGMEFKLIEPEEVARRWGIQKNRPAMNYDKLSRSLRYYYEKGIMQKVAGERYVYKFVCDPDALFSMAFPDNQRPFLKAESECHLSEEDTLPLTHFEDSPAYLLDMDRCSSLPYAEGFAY
# Sequence of ETV1 (P50549 whole entry): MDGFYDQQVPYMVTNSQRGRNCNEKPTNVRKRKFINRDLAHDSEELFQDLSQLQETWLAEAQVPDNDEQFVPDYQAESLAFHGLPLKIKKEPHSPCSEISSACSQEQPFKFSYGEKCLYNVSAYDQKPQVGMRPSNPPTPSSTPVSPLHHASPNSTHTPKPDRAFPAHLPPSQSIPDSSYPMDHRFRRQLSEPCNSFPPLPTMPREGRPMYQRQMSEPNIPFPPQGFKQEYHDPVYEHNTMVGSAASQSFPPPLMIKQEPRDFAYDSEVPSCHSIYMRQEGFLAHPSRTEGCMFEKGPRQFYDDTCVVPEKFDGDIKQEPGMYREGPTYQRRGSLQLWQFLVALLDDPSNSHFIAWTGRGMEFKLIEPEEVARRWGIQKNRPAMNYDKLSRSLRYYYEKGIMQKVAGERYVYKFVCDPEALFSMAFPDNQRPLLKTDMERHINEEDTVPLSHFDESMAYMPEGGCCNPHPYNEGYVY
# Sequence of ELF4 (Q99607 whole entry): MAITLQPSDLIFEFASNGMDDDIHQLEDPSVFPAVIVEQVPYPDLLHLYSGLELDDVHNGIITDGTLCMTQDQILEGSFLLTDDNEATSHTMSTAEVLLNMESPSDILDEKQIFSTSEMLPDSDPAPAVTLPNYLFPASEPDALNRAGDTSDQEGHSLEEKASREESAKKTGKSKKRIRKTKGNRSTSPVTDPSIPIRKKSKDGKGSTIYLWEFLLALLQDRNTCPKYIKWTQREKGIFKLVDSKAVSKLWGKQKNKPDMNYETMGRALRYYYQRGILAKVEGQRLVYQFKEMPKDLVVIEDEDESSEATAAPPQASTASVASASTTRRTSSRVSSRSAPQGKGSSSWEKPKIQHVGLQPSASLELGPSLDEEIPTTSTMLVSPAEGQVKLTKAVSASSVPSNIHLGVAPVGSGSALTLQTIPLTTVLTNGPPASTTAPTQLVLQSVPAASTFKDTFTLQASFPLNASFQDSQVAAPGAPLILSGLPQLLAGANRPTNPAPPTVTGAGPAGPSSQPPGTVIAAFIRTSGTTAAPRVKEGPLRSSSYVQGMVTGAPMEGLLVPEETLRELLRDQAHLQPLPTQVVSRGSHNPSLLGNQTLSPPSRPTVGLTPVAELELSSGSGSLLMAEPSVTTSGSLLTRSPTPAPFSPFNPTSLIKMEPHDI
sequence,measurement,setting,value
GTGCTC,binding signal,[1],"1.11 fold enrichment (6-mer frequency, TF over GST control)"
same,binding signal,[2],"1.15 fold enrichment (6-mer frequency, TF over GST control)"
same,binding signal,[3],"1.05 fold enrichment (6-mer frequency, TF over GST control)"
same,binding signal,[4],"1.21 fold enrichment (6-mer frequency, TF over GST control)"
same,binding signal,[5],"1.12 fold enrichment (6-mer frequency, TF over GST control)"
same,binding signal,[6],"1.05 fold enrichment (6-mer frequency, TF over GST control)"
same,binding signal,[7],"1.16 fold enrichment (6-mer frequency, TF over GST control)"
same,binding signal,[8],"1.26 fold enrichment (6-mer frequency, TF over GST control)"
same,binding signal,[9],"1.29 fold enrichment (6-mer frequency, TF over GST control)"
same,binding signal,[10],"1.28 fold enrichment (6-mer frequency, TF over GST control)"
same,binding signal,[11],"1.19 fold enrichment (6-mer frequency, TF over GST control)"
same,binding signal,[12],"1.26 fold enrichment (6-mer frequency, TF over GST control)"
same,binding signal,[13],"1.05 fold enrichment (6-mer frequency, TF over GST control)"
same,binding signal,[14],"1.25 fold enrichment (6-mer frequency, TF over GST control)"
same,binding signal,[15],"1.22 fold enrichment (6-mer frequency, TF over GST control)"
same,binding signal,[16],"1.25 fold enrichment (6-mer frequency, TF over GST control)"
same,binding signal,[17],"1.32 fold enrichment (6-mer frequency, TF over GST control)"
